From PubChem BioAssay (Tox21)
Results filed as inconclusive are left out. More than one record can exist for a structure, and the calls need not agree. Calls of active or inactive are those of the source. Unless noted, calls come from the whole dose curve; as a rule, active = well fitted curve in the direction sought with a large enough effect in the repeat runs; inconclusive = weak or mixed curves; inactive = no such curve, though single readings can be large; an effect the other way counts as inactive or inconclusive.

Experiments:
[1] = A CellTox Green Cytotoxicity Assay to monitor cytotoxicity in HepG2 cells - 8 hour (AID 1224890); note: nearly all actives have a fitted effect of over 45% in size
How it was run: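 Nonlytic assay: viable cells exclude the dye, so fluorescence scales with cell death. HepG2 at 600 cells/well, compounds added after 5 h, signal read across 40 h.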

[2] = qHTS assay to identify small molecule antagonists of the estrogen receptor alpha (ER-alpha) signaling pathway using the BG1 cell line in the presence of 0.1 nM 17-beta-estradiol - cell viability counter screen (AID 1259241); note: nearly all actives have a fitted effect of over 40% in size
How it was run: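 Live-cell protease activity (CellTiter-Fluor fluorescence, 30 min) was read in the same wells after VM7Luc4E2 cells had been exposed to compounds with 0.1 nM 17beta-estradiol for 22 hr at 37C.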

[3] = qHTS assay to identify small molecule HDAC inhibitors (AID 1259364);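 note: wild-type HCT-116 cells with endogenous class I/II HDAC activity; top concentration of the series differs between compounds; nearly all actives have a fitted effect of over 45% in size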
How it was run: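 Relative class I and II HDAC activity is taken from the luminogenic signal in HCT-116 cells, with compound exposure 2 hr and reagent development 30 min at room temperature.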

[4] = qHTS assay to identify small molecule agonists of the sonic hedgehog signaling (Shh) pathway - cell viability counter screen (AID 1259366); note: nearly all actives have a fitted effect of over 50% in size; note: potency is the fitted concentration of half-maximal effect
How it was run: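 CellTiter-Fluor fluorescence read-out, 1 hr at 37C, added after 23hr compound exposure. Cells: 3T3 Gli1-Luc, an NIH/3T3 clone with stably integrated Gli1-Luc reporter, plated 4hr before compound.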

[5] = qHTS assay to identify small molecule antagonists of the sonic hedgehog signaling (Shh) pathway - cell viability counter screen (AID 1259367); note: nearly all actives have a fitted effect of over 55% in size; note: potency is the fitted concentration of half-maximal effect
How it was run: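 After a 4 hr settling period, 3T3 Gli1-Luc cells were treated with DMSO-dissolved chemicals and conditioned medium, kept 24 hr at 37C in 5% CO2, and assayed for viability by CellTiter-Fluor fluorescence following 1 hr reagent incubation.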

[6] = target: Estrogen receptor (Homo sapiens) (UniProt P03372); test: qHTS assay to identify small molecule antagonists of the estrogen receptor alpha (ER-alpha) signaling pathway using the BG1 cell line in the presence of 0.1 nM 17-beta-estradiol (AID 1259244); note: nearly all actives have a fitted effect of over 50% in size; note: potency is the fitted concentration of half-maximal effect
How it was run: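 VM7Luc4E2; 4xERE-luciferase; 0.1 nM E2 final; 22 h co-incubation, 37C; ONE-Glo luminescence after 30 min at room temperature.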

[7] = qHTS assay to identify small molecule HDAC inhibitors - cell viability counter screen (AID 1259365); note: series mostly up to about 92 µM; nearly all actives have a fitted effect of over 50% in size
How it was run: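 HCT-116 (wild type), 1,500 cells/well, overnight 37C/5% CO2; compound in DMSO 2hr; CellTiter-Glo 30min RT; luminescence read.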

[8] = qHTS assay to identify small molecule phospholipidosis (PLD) inducers (AID 1259344; active = well fitted curve in the direction sought with a large enough effect; an effect the other way counts as inactive or inconclusive)
How it was run: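 HepG2 cells grown on collagen I take up LipidTOX Red while exposed to compound for 24 h; after fixation they are imaged at 20x and pit metrics are extracted.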

[9] = target: Androgen receptor (Homo sapiens) (UniProt P10275); test: qHTS assay to identify small molecule antagonists of the androgen receptor (AR) signaling pathway using the MDA cell line in the presence of 0.5 nM R1881 (AID 1259243); note: nearly all actives have a fitted effect of over 50% in size
How it was run: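 We exposed MDA-kb2 cells to compounds under 0.5 nM R1881 stimulation for 16 hr at 37C and quantified MMTV-driven luciferase by luminescence.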

Measured: Potency

Chain of Androgen receptor (Homo sapiens) (P10275 whole entry, looked up): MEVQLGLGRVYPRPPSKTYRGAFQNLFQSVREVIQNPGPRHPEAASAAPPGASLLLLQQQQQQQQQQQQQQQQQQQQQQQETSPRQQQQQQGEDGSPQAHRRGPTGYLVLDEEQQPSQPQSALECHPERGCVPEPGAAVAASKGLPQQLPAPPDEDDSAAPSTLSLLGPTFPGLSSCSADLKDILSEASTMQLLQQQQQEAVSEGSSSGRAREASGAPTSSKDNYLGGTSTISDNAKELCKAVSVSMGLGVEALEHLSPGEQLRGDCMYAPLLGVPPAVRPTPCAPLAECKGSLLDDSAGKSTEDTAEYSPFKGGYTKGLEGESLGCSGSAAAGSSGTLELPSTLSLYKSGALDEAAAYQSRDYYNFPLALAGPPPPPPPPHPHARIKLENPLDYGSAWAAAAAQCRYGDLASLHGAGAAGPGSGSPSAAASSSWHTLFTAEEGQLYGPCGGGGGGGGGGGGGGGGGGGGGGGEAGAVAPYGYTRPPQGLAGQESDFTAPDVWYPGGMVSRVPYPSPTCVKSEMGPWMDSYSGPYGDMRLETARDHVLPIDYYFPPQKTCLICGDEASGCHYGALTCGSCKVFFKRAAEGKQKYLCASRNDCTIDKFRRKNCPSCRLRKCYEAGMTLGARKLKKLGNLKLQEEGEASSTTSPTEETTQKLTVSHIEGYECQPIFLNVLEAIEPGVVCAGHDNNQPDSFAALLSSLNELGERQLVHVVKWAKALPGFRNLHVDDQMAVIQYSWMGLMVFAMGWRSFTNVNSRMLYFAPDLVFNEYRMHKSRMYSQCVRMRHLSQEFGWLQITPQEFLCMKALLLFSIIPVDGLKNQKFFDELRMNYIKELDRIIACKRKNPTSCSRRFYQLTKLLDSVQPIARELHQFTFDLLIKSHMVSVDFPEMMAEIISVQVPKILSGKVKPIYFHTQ
Chain of Estrogen receptor (Homo sapiens) (P03372 whole entry, looked up): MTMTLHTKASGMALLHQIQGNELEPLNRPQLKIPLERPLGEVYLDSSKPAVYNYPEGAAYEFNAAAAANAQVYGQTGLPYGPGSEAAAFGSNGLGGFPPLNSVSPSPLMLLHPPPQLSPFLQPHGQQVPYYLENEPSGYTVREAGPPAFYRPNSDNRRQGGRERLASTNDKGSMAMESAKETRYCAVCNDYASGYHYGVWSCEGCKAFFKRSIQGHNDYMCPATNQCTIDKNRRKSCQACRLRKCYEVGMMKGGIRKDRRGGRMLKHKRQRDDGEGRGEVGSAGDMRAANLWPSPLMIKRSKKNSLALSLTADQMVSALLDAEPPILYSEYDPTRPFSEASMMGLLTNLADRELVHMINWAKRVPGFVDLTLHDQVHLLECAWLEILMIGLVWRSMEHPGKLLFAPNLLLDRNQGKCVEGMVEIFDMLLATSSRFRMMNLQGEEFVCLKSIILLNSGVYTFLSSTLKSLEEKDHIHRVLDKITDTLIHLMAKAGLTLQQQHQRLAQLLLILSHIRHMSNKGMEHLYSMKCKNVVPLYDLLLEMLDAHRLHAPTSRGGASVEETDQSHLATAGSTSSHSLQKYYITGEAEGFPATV

C=CCc1ccc(OC)c(OC)c1
inactive: [1] | [2] | [3] | [4] | [5]

CC1(C)S[C@@H]2[C@H](NC(=O)COc3ccccc3)C(=O)N2[C@H]1C(=O)O
not listed: [7] | [8] | [9]
inactive: all other assays above

CCNc1cccc(C)c1
not listed: [7] | [8] | [9]
inactive: all other assays above

CCCCCCO
not listed: [7] | [8] | [9]
inactive: all other assays above

CC(C)c1cccc(C(C)C)c1
not listed: [7] | [8] | [9]
inactive: all other assays above

CC(C)CC(C)O (configuration not stated)
not listed: [7] | [8] | [9]
inactive: all other assays above

Cc1ccc(S(=O)(=O)N=C=O)cc1
23.9 µM (active) and inactive: [5]
16.9 µM (active) and inactive: [4]
not listed: [8] | [9]
inactive: all other assays above

C[Si]1(C)O[Si](C)(C)O[Si](C)(C)O[Si](C)(C)O1
not listed: [8] | [9]
inactive: all other assays above

C=CC[N+](C)(C)CC=C
inactive: [1] | [2] | [3] | [4] | [5]

N#Cc1ccccc1
not listed: [6] | [8] | [9]
inactive: all other assays above

O=C(OCC1CCC2OC2C1)C1CCC2OC2C1 (configuration not stated)
inactive: [1] | [2] | [6] | [3] | [7]

CC(=O)OC1CC(C)OC(C)O1 (configuration not stated)
not listed: [6] | [8] | [9]
inactive: all other assays above

CCCCOC(=O)c1ccc(N)cc1
not listed: [9]
inactive: all other assays above

CNC(=S)N(C)C
not listed: [7] | [8] | [9]
inactive: all other assays above

COc1ccc(OC)cc1
not listed: [8] | [9]
inactive: all other assays above

CNC(=O)Oc1ccc2c(c1)[C@]1(C)CCN(C)[C@@H]1N2C
not listed: [9]
inactive: all other assays above

O=C(O)c1ccccc1C(=O)O
not listed: [7] | [8] | [9]
inactive: all other assays above

CC(C)OP(=O)(CP(=O)(OC(C)C)OC(C)C)OC(C)C
not listed: [8] | [9]
inactive: all other assays above

CC(C)CC(=O)CC(C)CC(C)C (configuration not stated)
not listed: [6] | [8]
inactive: all other assays above

COc1ccc(CCC(C)=O)cc1
inactive: [1] | [2] | [3] | [4] | [5]

O=S(=O)(O)c1ccccc1
inactive: [1] | [2] | [3] | [4] | [5]

CC1(C)OC[C@@H]2O[C@@]3(C(=O)O)OC(C)(C)O[C@H]3[C@@H]2O1
not listed: [6] | [7] | [9]
inactive: all other assays above

O=C(O)c1ccc(S(=O)(=O)N(Cl)Cl)cc1
38.8 µM (active) and inactive: [6]
not listed: [9]
inactive: all other assays above

CCOC(=O)c1ccc(N)cc1
not listed: [6] | [7] | [9]
inactive: all other assays above

O=C1C(c2[nH]c3ccccc3c2O)=Nc2ccccc21
not listed: [6] | [9]
inactive: all other assays above

C[C@]12CCC(=O)C=C1CC[C@@H]1[C@@H]2[C@@H](O)C[C@@]2(C)[C@H]1CC[C@]2(O)C(=O)CO
not listed: [6]
inactive: all other assays above

CC(C)=CCl
not listed: [7] | [8] | [9]
inactive: all other assays above

CC(O)CC(C)(C)O (configuration not stated)
not listed: [6] | [8] | [9]
inactive: all other assays above

CCCCCCCCCCN
inactive: [1] | [2] | [3] | [4] | [5]

C=Cc1ccc(C)cc1
inactive: [1] | [2] | [3] | [4] | [5]

C[C@]12CC[C@@H]3c4ccc(O)cc4CC[C@H]3[C@@H]1C[C@@H](O)[C@@H]2O
not listed: [6] | [7] | [9]
inactive: all other assays above

CCCCCCC=O
not listed: [8] | [9]
inactive: all other assays above

COC(=O)c1cccnc1
not listed: [6] | [7]
inactive: all other assays above
